# Source: ChEMBL document CHEMBL3988442, “University of Dundee, Small-Polar-MMV Screening Library” (2021)
# In all, about 48,000 compounds went through this assay and about 13,000 (27%) showed an effect of 50% or more. The list shows a part of the results.
# Tested on: Wolbachia pipientis
# Assay: Anti-Wolbachia Cell-Based Screen
# Assay type: functional
# Set-up: scale not given: in the data most compounds retested in dose-response had high values
# Conditions: 5 µM
row,SMILES,Percent Effect
1,Cn1nc(C2CCCN2)c2c(C(=O)NC3CC3)cc(C3CC3)nc21 (stereo not given),135.7%
2,CN1CCCC(Cc2ccnc3ccncc23)CC1 (stereo not given),-6.52%
3,Cc1cc(NC2CCCN(Cc3ccc(F)cc3)C2)n2nc(C)cc2n1 (stereo not given),43.11%
4,COc1ccc(C)cc1NC(=O)Nc1cnc(N2CCOCC2)nc1,156.3%
5,NCc1cnn(-c2ccccc2C(=O)NCCCn2ccnc2)c1,-6.38%
6,CCN(c1ccc(C(=O)N2CCC(C(N)=O)CC2)cc1)S(=O)(=O)CC,125.1%
7,CC(C)n1ccc(-c2cc(C(=O)N3CCN(C)CC3)c3ccccn23)n1.O=C(O)C(F)(F)F,-12.81%
8,O=C(O)C(F)(F)F.O=C([C@@H]1COC[C@H]2CN(c3ccncn3)C[C@H]21)N1CCCC1,-1.455%
9,COc1cccc(CN2CCCC(Nc3cccc(F)c3)C2)c1O (stereo not given),-12.95%
10,CCCC(O)CN1CC(C)(C)CN(C(=O)CCc2ccccc2)CC1=O (stereo not given),81.6%
11,CSCC(C)(O)CNC(=O)c1cc(F)ccc1Br (stereo not given),-2.784%
12,O=C(Nc1cnn(CC(=O)N2CCCO2)c1)c1ccccc1,1.203%
13,CN(C)C(=O)N1CCc2c(COCC3CC3)cncc2C1,-21.89%
14,Cc1ccc(C(CNCc2cccnc2)N2CCOCC2)s1 (stereo not given),5.338%
15,CC(C)OCCCNC(=O)NC(C)c1ccc(-n2cncn2)cc1 (stereo not given),21.75%
16,COC(=O)CN1CCN(c2cccc(C)c2)CC1,-56.86%
17,O=C(NCC1(N2CCOCC2)CCSC1)Nc1cn[nH]c1 (stereo not given),6.407%
18,CC(NC(=O)CCn1c(=O)oc2ccccc21)c1ccccn1 (stereo not given),132.8%
19,CNC(=O)C(C)CN(C)C(=O)Nc1cc(-n2cccc2)ccc1F (stereo not given),4.281%
20,CC(C)(C)OC(=O)NCC1CCCCN1Cc1cccc(C(N)=O)c1 (stereo not given),-2.516%
21,Cn1nc(Cn2ccnc2)c2c1CN(C(=O)c1ccoc1)C2.O=C(O)C(F)(F)F,-63.76%
22,COCCN1CC(C(=O)N(C)Cc2cc(-c3cccnc3)no2)CC1=O (stereo not given),-16.5%
23,N#Cc1cc(NS(=O)(=O)CC2CCCCO2)ccc1F (stereo not given),-2.711%
24,CCC(=O)N1CCCC(c2nc(N(C)C)ncc2-c2ccc(F)cc2)C1 (stereo not given),103.1%
25,CN(C)CCNC(=O)c1ccc2ccc(N(C)CC3CC3)n2c1,115.7%

row,SMILES,Percent Effect
1,CN(CC1CC1)C(=O)CN1CCCC1c1cnn(C)c1 (stereo not given),-56.85%
2,Cc1ccc(CN2CCn3c(CNC(=O)c4cccn4C)cnc3C2)s1.O=C(O)C(F)(F)F,57.4%
3,COc1ccc(NC(=O)CCC(C)C)c(N2CCN(C(C)=O)CC2)n1,-1.669%
4,CC(C)NC(=O)C1CN(Cc2ccsc2)Cc2ccnn2C1.O=C(O)C(F)(F)F.O=C(O)C(F)(F)F (stereo not given),1.409%
5,CCc1nc(NS(=O)(=O)c2ccc(F)cc2C)no1,-5.54%
6,CC1CCCN(CCCNC(=O)c2cn(C)nc2-c2cccnc2)C1 (stereo not given),-7.015%
7,Cc1cnn(C2CCCN(C(=O)CCc3nccs3)C2)c1 (stereo not given),-0.76%
8,CC(Cn1ccnc1)NC1CCN(Cc2cccc(O)c2)CC1 (stereo not given),-6.042%
9,Cc1nc2ccccc2n1Cc1cc(C(=O)N(C)C2CCOCC2)no1,169.5%
10,Cc1cc(C)c2c(N3CCCN(C(=O)C4CCC4)CC3)ncnc2n1,89.28%
11,COc1ccccc1Oc1ncccc1CNC(=O)[C@H](C)O,-22.76%
12,CCn1c(CN(C)C)nnc1C1CCN(Cc2cnc(C)nc2)CC1,-9.341%
13,COc1c(NS(=O)(=O)c2ccc(C)c(C)c2)c(C)nn1C,-13.12%
14,CC(C)NC1CCc2c(ccc(=O)n2CCN2CCCC2=O)C1.O=C(O)C(F)(F)F (stereo not given),-4.2%
15,C/C=C(/C)C(=O)NS(=O)(=O)c1ccc(C(F)(F)F)cn1,4.736%
16,CCOc1ccnc(N2CCN(C(=O)CCc3cnn(C)c3)CC2)n1,-13.21%
17,COCc1nc(C(=O)NS(=O)(=O)c2ccc(C)s2)cs1,-3.012%
18,O=c1[nH][nH]cc1-c1ccnc(NCCCN2CCOCC2)n1,116.9%
19,O=C(NCc1ccco1)[C@@]12CCO[C@@H]1CCN(Cc1ccccn1)C2.O=C(O)C(F)(F)F.O=C(O)C(F)(F)F,-8.079%
20,Cc1cccc(CN2CCC(c3nnsc3S(C)(=O)=O)CC2)c1,168.1%
21,Cc1nc(C)n(CC2CN(Cc3cccc(C(N)=O)c3)CCO2)n1 (stereo not given),-4.426%
22,Cc1n[nH]c(C)c1CNCC(O)c1cccc(Cl)c1.Cl (stereo not given),7.117%
23,CC1=C[C@@H](CN2CCCC2)[C@H](C(C)C)C[C@H]1Cc1nnc(C)o1,-4.134%
24,CCN(CCCc1ccccc1C)S(C)(=O)=O,5.478%
25,CCOc1cccc2c1OCC(C(=O)NS(=O)(=O)c1ccc(Cl)s1)=C2,108.5%

row,SMILES,Percent Effect
1,Cc1ccc(CN2CC(O)CN(C(=O)C3CC3)CC2=O)cc1 (stereo not given),98.84%
2,Cc1nc(CN2CCC3(CCN(Cc4nccn4C)CC3)C2=O)cs1.O=C(O)C(F)(F)F.O=C(O)C(F)(F)F,106%
3,O=C1CCC(=O)N1c1nn(Cc2c(F)cccc2Cl)cc1Cl,84.15%
4,Cc1ccn2ncc(C(=O)N3CCCC(n4nc(C)nc4C)C3)c2n1 (stereo not given),0.3182%
5,COc1cccc2c1OCCCN(c1nc(N)nc3c1CCNC3)C2,-2.498%
6,COCC1CN(c2ccc3c(Cl)ccnc3c2F)CCO1 (stereo not given),-23.97%
7,Cc1nc(-c2ccccc2)sc1CSC(C)C(N)=O (stereo not given),-3.877%
8,COC(C)C(=O)N(CC(N)=O)Cc1cccc(Oc2ccccc2)c1 (stereo not given),2.959%
9,CCN(c1ccccc1C(=O)O)S(=O)(=O)c1cccc2cccnc12,-1.145%
10,Cc1nonc1CN(C)c1nc(-c2cccnc2)nc2c1CCNC2,3.087%
11,CCn1ncnc1CN1CCc2[nH]cnc2C1CCc1ccccc1 (stereo not given),5.135%
12,CC(C)c1noc(CCC(=O)NC(C)c2nnc3n2CCC3)n1 (stereo not given),-10.52%
13,O=C(NS(=O)(=O)c1ccc(F)c(F)c1)c1cscn1,8.824%
14,Cc1ccccc1OCCCC(=O)NCc1ccnc(O)c1,0.1065%
15,CCc1nnsc1C(=O)NCCCC(CC)(CC)C1OCCO1,-13.99%
16,Cc1ncsc1CCN(C)Cc1cc2n(n1)CCN(Cc1ccco1)C2,0.12%
17,Cc1ccc(O[C@@H]2C[C@H]3CN(Cc4nccn4C)CCN3C2)cc1.O=C(O)C(F)(F)F.O=C(O)C(F)(F)F,-3.373%
18,CC(NC(=O)Cc1cc2c(cc1Cl)OCCO2)c1ccncn1 (stereo not given),-8.722%
19,Fc1cnc(N2CCC3(CC2)CC(OCc2cccnc2)CO3)nc1.O=C(O)C(F)(F)F.O=C(O)C(F)(F)F (stereo not given),-2.608%
20,CC(C)(NC(=O)C1CCN(C2CCCCC2)CC1)c1nnc(N)s1,3.743%
21,COc1ccc(CN[C@@H]2CO[C@H](CNC(=O)N3CCOCC3)[C@H]2O)cc1,3.527%
22,COCCOc1cccc(CNCC2CN(C)CCO2)c1 (stereo not given),121.8%
23,COc1ccc(OC2CCN(C(=O)c3ccc(C(C)=O)s3)CC2)cc1,-8.42%
24,O=C(NC[C@H]1OC[C@@H](NC2COC2)[C@@H]1O)Nc1ccccc1,4.366%
25,I.c1ccc(OCCNC2=NCCCN2)cc1,111%

row,SMILES,Percent Effect
1,CN1CCN(Cc2n[nH]c(=O)n2CC2CCCCC2)CC1,12.01%
2,O=C(NC[C@H]1OC[C@@H](NCc2ccccn2)[C@@H]1O)c1ccncc1,-10.69%
3,CCc1nc(C2CCCN2C(=O)CCc2nc(C(C)(C)C)no2)no1 (stereo not given),121.6%
4,Cc1ccc(Nc2c(C#N)c(=O)n(C)c(=O)n2C)cc1F,8.024%
5,CCOc1ccc(C(=O)NS(=O)(=O)c2cncc(Br)c2)cc1OC,-12.86%
6,Cc1ccc2c(c1)c(CNC(=O)C1CCN(C(=O)C3CC3)CC1)nn2C,-8.87%
7,CCc1nnc2n1CCN(C(=O)c1cc3c(F)cccc3[nH]1)C2,92%
8,CN1CCN(C2CCN(Cc3noc(C(C)(C)C)n3)CC2)C1=O,10.06%
9,CN(C)C(=O)[C@@H]1C[C@H]2OCC[C@H]2N(CCOc2ccc(Cl)cc2)C1.O=C(O)C(F)(F)F,2.849%
10,CN(C)C(=O)[C@H]1C[C@H]2OCC[C@H]2N(Cc2ccc3c(c2)OCO3)C1.O=C(O)C(F)(F)F,0.2139%
11,CS(=O)(=O)NCC1CCCCN1C(=O)c1ccsc1 (stereo not given),-1.868%
12,Cc1nc(C)c(C(=O)N2CCc3[nH]nc(COc4ccccc4)c3C2)s1,5.403%
13,O=C1CC(Cc2ccc(NC(=O)c3cccc(F)c3)cc2)C(=O)N1 (stereo not given),-11.36%
14,CN1CCC(N(C)C[C@H]2CC[C@@H](Cc3cccc(O)c3)O2)CC1,-5.981%
15,CC(C)(C)c1cc(=O)n2c(n1)SCC(C(=O)NCc1ccccn1)C2 (stereo not given),106.1%
16,CN(Cc1ccccc1)c1ccc(C(F)(F)F)cn1,3.007%
17,O=C(C[S+]([O-])c1ccc(F)c(F)c1)NCc1cc(F)cc(F)c1 (stereo not given),-8.156%
18,CC(C(=O)NC1CC1)S(=O)(=O)c1cc2c(cc1Cl)OCCO2 (stereo not given),-15.14%
19,CCCC(=O)N1CC[C@@H]2[C@H](CC1)N(Cc1cccnc1)CCS2(=O)=O.O=C(O)C(F)(F)F.O=C(O)C(F)(F)F,-5.055%
20,CN1C(=O)C(c2cccnc2)CC12CCN(Cc1nccs1)CC2 (stereo not given),106.4%
21,CC1=C(C(=O)NCCc2n[nH]c3c2CCCC3)C(C)NC(=O)N1 (stereo not given),140.8%
22,Cc1cccnc1CNc1ccc(C(=O)N2CCc3ccccc32)cn1,0%
23,Cc1noc(C2CCN(C(=O)c3ccc(N(C)C)nc3)CC2)n1,-12.04%
24,CCS(=O)(=O)N1CCC(c2nnc(C3CC3)o2)CC1,-10.63%
25,CSCC(C)C(=O)NCc1c(C)nc2cc(=O)[nH]n2c1C (stereo not given),-19.78%
